# Assay results: PubChem BioAssay (NCATS)
# Values joined by “and” are separate entries in the source; they are usually repeats but may differ in a detail not shown here. Equal entries are not always repeated. Results filed as inconclusive are left out. A call without a number means that no potency is given here. Active and inactive are the calls of the source. Unless noted, calls come from the whole dose curve; as a rule, active = well fitted curve in the direction sought with a large enough effect; inconclusive = small, poorly fitted or top-dose-only effect, or another doubt; inactive = no such curve, though single readings can be large; an effect the other way counts as inactive or inconclusive.
# Key:
# [1] = qHTS to identify inhibitors of the type 1 interferon - major histocompatibility complex class I in skeletal muscle: primary screen against the NCATS LOPAC collection (AID 1347405);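 note: human myoblasts with HiBiT tag on endogenous HLA-B stimulated by IFN-beta; lytic HiBiT luminescence reporting HLA-B protein level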
# Summary of the method: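 First, engineered myoblasts carrying HLA-B-HiBiT were seeded in medium lacking dexamethasone with 4 ng/ml IFN-beta. After 1 hr, compounds were pinned in (top 46 uM final, 7 points). After 24 hrs at 37 C, luminescence was measured following 10 min lysis.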
# [2] = qHTS to identify inhibitors of the type 1 interferon - major histocompatibility complex class I in skeletal muscle: primary screen against the NCATS Pharmaceutical Collection (AID 1347407);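 note: luminescence of HiBiT knocked into endogenous HLA-B as interferon-induced MHC class I level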
# Summary of the method: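 A qHTS format is used: 8-point, 1:5 compound series with 46 uM top final concentration, applied alongside 4 ng/ml IFN-beta to HLA-B*08:01-HiBiT knock-in myoblasts. Luminescence is measured after 24 h treatment.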
# [3] = qHTS for inhibitors of adenylyl cyclases using a fission yeast platform: a pilot screen against the NCATS LOPAC library (AID 1347410)
# Summary of the method: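 Inhibition of GNAS-stimulated AC9 activity in S. pombe was inferred from derepression of a PKA-repressed fbp1-GFP reporter, measured as cytometric fluorescence after 18 h at 30C with compounds at up to 57 µM.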
# [4] = qHTS to identify inhibitors of the type 1 interferon - major histocompatibility complex class I in skeletal muscle: primary screen against the NCATS Mechanism Interrogation Plate v5.0 (MIPE) Libary (AID 1347411); note: nearly all actives have a fitted effect of over 65% in size
# Summary of the method: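 Seed engineered human myoblasts (HLA-B HiBit) in medium without dexamethasone containing 4 ng/ml IFN-beta; after 1 hr add compound titrations (top 46 uM final). Incubate 24 hrs at 37 C, lyse 10 min with HiBiT reagent, read luminescence.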
# [5] = target: Protein phosphatase 1D (Homo sapiens) (UniProt O15297); assay: RapidFire Mass Spectrometry qHTS Assay for Modulators of WT P53-Induced Phosphatase 1 (WIP1) (AID 1347424);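 note: amount of dephosphorylated VEPPL-S-QETFS peptide product formed by WIP1; series mostly up to about 63 µM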
# Protein phosphatase 1D (Homo sapiens), sequence (O15297 whole entry, looked up): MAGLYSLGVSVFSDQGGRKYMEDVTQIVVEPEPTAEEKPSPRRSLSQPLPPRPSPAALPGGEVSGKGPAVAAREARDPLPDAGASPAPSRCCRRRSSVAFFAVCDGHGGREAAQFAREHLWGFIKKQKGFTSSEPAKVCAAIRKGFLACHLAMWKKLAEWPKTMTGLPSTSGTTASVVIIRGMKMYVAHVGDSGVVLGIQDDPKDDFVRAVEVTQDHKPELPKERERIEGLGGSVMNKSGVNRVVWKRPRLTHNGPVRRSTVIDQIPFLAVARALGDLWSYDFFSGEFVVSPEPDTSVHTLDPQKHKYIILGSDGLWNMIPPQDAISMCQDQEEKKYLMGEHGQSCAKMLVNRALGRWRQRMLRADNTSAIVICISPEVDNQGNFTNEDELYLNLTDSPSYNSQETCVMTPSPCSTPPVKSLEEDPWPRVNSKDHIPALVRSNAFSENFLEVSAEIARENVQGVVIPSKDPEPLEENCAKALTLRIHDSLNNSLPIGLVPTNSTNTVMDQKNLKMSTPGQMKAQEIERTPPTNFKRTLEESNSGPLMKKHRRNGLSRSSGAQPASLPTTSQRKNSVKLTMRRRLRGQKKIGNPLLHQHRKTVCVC
# Summary of the method: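 RapidFire mass spectrometry measured dephosphorylated peptide after 5 min room-temperature reaction of 2 uM VEPPL-pS-QETFS with 10 nM WIP1 (50 mM Tris-HCl pH 7.5, 30 mM MgCl2, 0.1 mM EGTA, BSA), following 1 hr compound preincubation; 1 uM isotope-labelled product standard.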
# [6] = target: Protein phosphatase 1D (Homo sapiens) (UniProt O15297); assay: Rhodamine-PBP qHTS Assay for Modulators of WT P53-Induced Phosphatase 1 (WIP1) (AID 1347425)
# Summary of the method: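 WIP1 (5 nM final) was preincubated with compound for 1 hour at room temperature. It then dephosphorylated 10 uM VEPPL-pS-QETFS peptide in Tris-HCl pH 7.5 with 30 mM MgCl2. Released Pi was detected by 10 uM Rh-PBP fluorescence (ex 525/em 598 nm) read at 1-min intervals for 11 min, as delta f1 - f0.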
# [7] = Validation qHTS assay for inhibitors of Activation Induced Cytidine Deaminase (AID): UDG Counterscreen signal (AID 1347427)
# Summary of the method: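 Fluorescence at 560 nm excitation, 665 nm emission reports UDG signal after 250 mM NaOH (2x) addition and 30 min. Enzymes (AID 1 uM, UDG 2 U/mL, at 4/3x) preincubated 10 min with compound, then 4 h with 4x 250 nM DJC20/DJC23 substrate at room temperature.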
# [8] = target: Single-stranded DNA cytosine deaminase (Homo sapiens) (UniProt Q9GZX7); assay: Validation qHTS assay for inhibitors of Activation Induced Cytidine Deaminase (AID): AID signal (AID 1347429)
# Single-stranded DNA cytosine deaminase (Homo sapiens), sequence (Q9GZX7 whole entry, looked up): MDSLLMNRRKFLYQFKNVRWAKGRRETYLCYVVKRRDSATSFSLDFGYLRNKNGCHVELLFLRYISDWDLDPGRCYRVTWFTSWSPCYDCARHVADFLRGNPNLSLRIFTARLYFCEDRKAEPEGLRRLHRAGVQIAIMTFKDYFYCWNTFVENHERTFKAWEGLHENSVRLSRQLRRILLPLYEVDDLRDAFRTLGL
# Summary of the method: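 Steps: dispense AID with UDG; pin-transfer compound up to 114 uM final; add DJC20/DJC23 substrate and hold 4 hr at room temperature; add NaOH, hold 30 min; read FRET signal (540/590 nm).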
# [9] = Primary qHTS for inhibitors of La Crosse Virus (LACV) - induced cell death in SH-SY5Y cells (AID 1508616);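 note: top concentration of the series differs between compounds; higher means more rescue of cells from virus-induced death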
# Summary of the method: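 SH-SY5Y, 6000 cells/well; cpd via pin tool in DMSO; LACV 0.01 MOI; 6 d 37C 5% CO2; ATPLite, 5 min RT; luminescence normalized to ±virus DMSO controls.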
# [10] = target: Calcium and integrin-binding protein 1 (Homo sapiens) (UniProt Q99828); assay: Validation qHTS for Identification of Calcium Integrin Binding protein 1 (CIB1) Competitor (AID 1508618)
# Calcium and integrin-binding protein 1 (Homo sapiens), sequence (Q99828 whole entry, looked up): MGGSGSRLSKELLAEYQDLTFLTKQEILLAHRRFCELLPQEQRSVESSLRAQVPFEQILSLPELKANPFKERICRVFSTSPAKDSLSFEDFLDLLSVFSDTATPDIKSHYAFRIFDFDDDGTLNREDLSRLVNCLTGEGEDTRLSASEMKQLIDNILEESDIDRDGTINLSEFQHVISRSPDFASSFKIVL
# Summary of the method: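 Fluorescence polarization with 1 uM CIB1-GST and 100 nM FITC-alphaIIb peptide in HEPES pH 7.4, NaCl, 5 mM CaCl2, Tween20. Compounds at up to 114 uM final, preincubated with protein 15 min; read after 15 min more at RT.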
# [11] = target: Calcium and integrin-binding protein 1 (Homo sapiens) (UniProt Q99828); assay: Primary qHTS for Identification of Calcium Integrin Binding Protein 1 (CIB1) Competitor (AID 1508620);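 note: GST tagged CIB1 binding a fluorescein labelled alphaIIb integrin peptide tracer; top concentration of the series differs between compounds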
# Summary of the method: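 CIB1-GST (1 uM final) and compound incubated 15 min at room temperature before adding FITC-alphaIIb peptide tracer (100 nM final). Competition for binding read by fluorescence polarization (ex 480, em 540) after another 15 min at room temperature.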
# [12] = Counterscreen qHTS for small molecule stabilizers of the endoplasmic reticulum resident proteome: GLuc-NoTag assay (AID 1508627); note: series mostly up to about 76 µM
# Summary of the method: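 Counterscreen line: SH-SY5Y-GLuc-NoTag cells, treated with compound 19 hr before a 4 hr, 100 nM thapsigargin calcium depletion. Secreted Gaussia luciferase in the medium was measured by luminescence after coelenterazine was added (0.07x final), with cells unlysed.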
# [13] = Confirmatory qHTS for small molecule stabilizers of the endoplasmic reticulum resident proteome: Secreted ER Calcium Modulated Protein (SERCaMP) assay (AID 1508628); note: series mostly up to about 76 µM; nearly all actives have a fitted effect of over 40% in size
# Summary of the method: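 Reporter secretion upon ER calcium depletion (100 nM thapsigargin, 4 h, 37C) is measured as medium luminescence with coelenterazine, after 16 h compound pretreatment of SH-SY5Y-GLuc-SERCaMP cells; primary at three concentrations up to 38.3 uM, follow-up at 11 (up to 76.6 uM).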
# [14] = Primary qHTS for small molecule stabilizers of the endoplasmic reticulum resident proteome: Secreted ER Calcium Modulated Protein (SERCaMP) assay (AID 1508630)
# Summary of the method: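 The SH-SY5Y reporter protocol was run at 3 concentrations up to 38.3 uM (primary) or 11 concentrations (follow-up): 16 h compound, 100 nM thapsigargin for 4 h, then extracellular luciferase luminescence.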
# [15] = A High-Content qHTS Against Drug Library for the Identification of Small Molecules that Inhibit DYT1 Early Onset Primary Dystonia-Associated Cell Pathology (AID 1645839; calls by dose curve; note: potency is the fitted concentration of half-maximal effect)
# Summary of the method: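 High-content imaging quantified EGFP-TorsinA mislocalization in HEK293-derived cells inducibly expressing DYT1 mutant torsinA, after 48 h exposure to compound given together with tetracycline induction. Cell count served as a toxicity channel alongside %pathology.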
# [16] = target: Cytochrome P450 2D6 (Homo sapiens) (UniProt P10635); assay: Cytochrome P450 family 2 subfamily D member 6 (CYP2D6) small molecule antagonists: luciferase biochemical (cell-free) qHTS assay (AID 1645840; active = well fitted curve in the direction sought with a large enough effect in the repeat runs; an effect the other way counts as inactive or inconclusive; note: nearly all actives have a fitted effect of over 55% in size; note: potency is the fitted concentration of half-maximal effect)
# Cytochrome P450 2D6 (Homo sapiens), sequence (P10635 whole entry, looked up): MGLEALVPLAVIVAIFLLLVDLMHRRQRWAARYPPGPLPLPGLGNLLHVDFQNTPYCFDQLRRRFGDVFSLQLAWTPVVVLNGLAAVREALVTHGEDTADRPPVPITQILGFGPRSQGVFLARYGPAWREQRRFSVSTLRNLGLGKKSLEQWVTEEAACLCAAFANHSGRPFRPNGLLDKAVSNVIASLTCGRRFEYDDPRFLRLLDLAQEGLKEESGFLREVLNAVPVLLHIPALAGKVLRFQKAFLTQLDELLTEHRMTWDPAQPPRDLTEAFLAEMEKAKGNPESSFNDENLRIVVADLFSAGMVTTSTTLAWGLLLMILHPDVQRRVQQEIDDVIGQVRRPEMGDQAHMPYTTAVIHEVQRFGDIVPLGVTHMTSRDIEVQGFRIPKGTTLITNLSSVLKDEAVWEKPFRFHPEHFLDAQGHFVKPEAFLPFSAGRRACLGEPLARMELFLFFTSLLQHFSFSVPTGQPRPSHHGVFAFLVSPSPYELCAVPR
# Summary of the method: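 P450-Glo CYP2D6 system: proluciferin substrate converted by enzyme to luciferin, read by luminescence proportional to activity. Enzyme-substrate mix with compound 10 min at room temperature, then NADPH regeneration 1 h before detection reagent.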
Structure (SMILES),Potency [1],Potency [2],outcome [3],Potency [4],Potency [5],outcome [6],Potency [7],Potency [8],Potency [9],Potency [10],Potency [11],Potency [12],Potency [13],Potency [14],Potency [15],Potency [16]
O=C(c1ccc(OCCN2CCCCC2)cc1)c1c(-c2ccc(O)cc2)sc2cc(O)ccc12,inactive,inactive,inactive,inactive,inactive,inactive,inactive,inactive,inactive,inactive,inactive,inactive,inactive,–,–,–
O=C1N(c2ccccc2)c2ccccc2C1(Cc1ccncc1)Cc1ccncc1,inactive,inactive,inactive,inactive,inactive,inactive,inactive,inactive,inactive,inactive,inactive,–,–,inactive,inactive,inactive
CC(C)NCC(O)COc1ccc(CCOCC2CC2)cc1 (stereo not drawn),inactive,inactive,inactive,inactive,inactive,inactive,inactive,inactive,inactive,inactive,inactive,–,–,inactive,inactive,inactive
CCC1(C)CC(=O)NC1=O (stereo not drawn),inactive,inactive,inactive,inactive,inactive,inactive,inactive,inactive,inactive,inactive,inactive,–,–,inactive,inactive,inactive
CNCCCC12CCC(c3ccccc31)c1ccccc12,inactive,inactive,inactive,inactive,inactive,inactive,inactive,inactive,inactive,inactive,inactive,–,–,inactive,12.6 µM (active),–
N[C@@H](Cc1c[nH]c2ccc(O)cc12)C(=O)O,inactive,inactive,inactive,inactive,inactive,inactive,inactive,inactive,inactive,inactive,inactive,–,–,inactive,inactive,19.5 µM (active)
Cc1cc(C(C)(C)C)c(O)c(C)c1CC1=NCCN1,inactive,inactive,inactive,inactive,inactive,inactive,inactive,inactive,inactive,inactive,inactive,–,–,inactive,inactive,1.95 µM (active)
CCOC(=O)C(C)(C)Oc1ccc(Cl)cc1,inactive,inactive,inactive,inactive,inactive,inactive,inactive,inactive,inactive,inactive,inactive,–,–,inactive,inactive,–
CC(C)NCC(O)c1ccc(O)c(O)c1 (stereo not drawn),inactive,inactive,inactive,inactive,inactive,inactive,inactive,inactive,inactive,inactive,inactive,–,inactive,inactive,–,–
NCCc1cnc[nH]1,inactive,inactive,inactive,inactive,inactive,inactive,inactive,inactive,inactive,inactive,inactive,–,–,inactive,inactive,–
CN(C)CCC=C1c2ccccc2C=Cc2ccccc21,inactive,inactive,inactive,inactive,inactive,inactive,inactive,inactive,inactive,inactive,inactive,inactive,–,–,–,3.89 µM (active) and 8.49 µM (active)
Cc1cc(C(C)(C)C)cc(C)c1CC1=NCCN1,inactive,inactive,inactive,inactive,inactive,inactive,inactive,inactive,inactive,inactive,inactive,–,–,inactive,inactive,4.36 µM (active)
COc1ccccc1OCC(O)CN1CCN(CC(=O)Nc2c(C)cccc2C)CC1 (stereo not drawn),inactive,inactive,inactive,inactive,inactive,inactive,inactive,inactive,inactive,inactive,inactive,–,–,inactive,inactive,–
CN(C)CCOC(c1ccccc1)c1ccccc1,inactive,inactive,inactive,inactive,inactive,inactive,inactive,inactive,inactive,inactive,inactive,–,–,inactive,inactive,–
NC(=O)NO,inactive,inactive,inactive,inactive,inactive,inactive,inactive,inactive,inactive,inactive,inactive,–,–,inactive,inactive,–
NC12CC3CC(CC(C3)C1)C2,inactive,inactive,inactive,inactive,inactive,inactive,inactive,inactive,inactive,inactive,inactive,inactive,inactive,inactive,inactive,–
CN1CCN(C2=Nc3cc(Cl)ccc3Nc3ccccc32)CC1,inactive,inactive,inactive,inactive,inactive,inactive,inactive,inactive,inactive,inactive,inactive,–,–,–,–,–
CN(C)CCCN1c2ccccc2CCc2ccc(Cl)cc21,inactive,inactive,inactive,inactive,inactive,inactive,inactive,inactive,inactive,–,–,–,inactive,inactive,–,–
